# About 1,900 (0.58%) of roughly 330,000 compounds were called active. Inconclusive results (about 4%) are left out. The list is a sample of the results. Potency and affinity values are given separately. Values without a mark were called inactive. Cut-off read from the data, not from the text of the source: inconclusive = inhibition above about 70% without an active follow-up result; inactive = below that.
# Experiment: M. tuberculosis growth inhibition, HTS (AID 449762);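 note: bacterial growth assessed after seven days of incubation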
# Conditions: M. tuberculosis H37Rv growth inhibition, 7H9 media; at 25 µM; stronger effect = higher value
row,Structure (SMILES),inhibition [%]
1,CC1(C)C[C@H](O)[C@@]23C[C@@H](OC2=O)[C@]2(C)C(=CCC4[C@@]5(C)CC[C@H](O)C(C)(C)C5CC[C@]42C)[C@@H]3C1 (stereo partly drawn),3.65
2,CCOC(=O)c1cc(CC)sc1NC(=O)COC(=O)C1CCC1,-15.8
3,Cc1cccc(C)c1NC(=O)CN1N=NC2C(=O)N(c3cccc(Cl)c3)C(=O)C21 (stereo not drawn),2.55
4,CN(C)S(=O)(=O)c1cccc(NC(=O)CSc2nc3ccccc3[nH]2)c1,-2.08
5,O=C(Nc1nnc(C2CC2)s1)c1cncc(Br)c1,5.39
6,COc1ccc(CNC(=O)C(=O)NCCC2CCCCN2S(=O)(=O)c2cccs2)cc1 (stereo not drawn),5.17
7,COc1ccc(CCNC(=O)C(=O)NCC2OCCN2S(=O)(=O)c2ccc(C)cc2)cc1OC (stereo not drawn),-6.63
8,Cc1ccc(NC(=O)N2CCCC2C(=O)NCC2CCCCC2)cc1 (stereo not drawn),5.67
9,Clc1ccc(Cl)c(-c2ccc(/C=N/c3ncn[nH]3)o2)c1,8.33
10,Cc1cc(C(=O)N/N=C/c2ccc(-c3ccc(C)c(Cl)c3)o2)n[nH]1,42.8
11,Cc1ccc(/C=N/n2c(COc3ccccc3)n[nH]c2=S)cc1,6.13
12,O=C(COC(=O)CCc1c[nH]c2ccccc12)Nc1ccc([N+](=O)[O-])cc1,2.33
13,Cc1ccc(NC(=O)COC(=O)Cc2c[nH]c3ccccc23)cc1C,-4.13
14,COc1cc(/C=C/C(=O)OCC(=O)NCCC2=CCCCC2)cc(OC)c1OC,2.02
15,Cc1ccccc1NS(=O)(=O)c1ccc(C(=O)N2CCN(c3ccccc3O)CC2)cc1,4.31
16,Cc1cccc(NS(=O)(=O)c2ccc(C(=O)N3CCCC3)cc2)c1C,-8.71
17,OC(COCc1ccc(Cl)cc1)CN1CCCCC1 (stereo not drawn),1.29
18,C=CCNC(=O)/C(C#N)=C\c1cc(Cl)c(OCC)c(OC)c1,7.41
19,COc1cccc(CN(C)C(=O)CSCC(=O)Nc2cccc(C)c2)c1OC,-5.41
20,CC(C)C(=O)N=c1sc2cc(F)cc(F)c2n1C,-9.4
21,O=C(NCc1cccs1)c1cccc(Nc2nc3ccc(Br)cc3[nH]2)c1,-11
22,O=C(NCC1CC1)c1ccc(Nc2nc3ccc(Br)cc3[nH]2)cc1,-0.43
23,CC(=O)Oc1ccc(-c2cccc(C(=O)NCCO)c2)cc1,-0.93
24,O=S(=O)(NC1CCCCC1Nc1ccccc1)c1ccccc1 (stereo not drawn),-7.27

row,Structure (SMILES),inhibition [%]
1,O=C(CN(c1ccc(F)cc1)S(=O)(=O)c1ccc2c(c1)OCCO2)N1CCOCC1,1.58
2,CCCCCC(=O)NCc1c(C(F)(F)F)nn(C)c1N1CCOCC1,-1.96
3,O=C(CN1CCNC(=O)C1)NCCc1ccc(Cl)cc1Cl,-0.1
4,O=C(C[N+]12CCN(CC1)CC2)NCCc1ccc(Cl)cc1Cl,-3.14
5,COc1ccc(OC)c(NC(=O)c2cccnc2Sc2cc(C)ccc2C)c1,8.29
6,CC(C)(C)c1ccccc1OCCOCCNCc1ccccc1,2.6
7,Cc1ccc(S(=O)(=O)n2ccc3c(OCCOCCSCC(NC(=O)OC(C)(C)C)C(=O)O)cccc32)cc1 (stereo not drawn),0.6
8,O=C(CSc1nc2ccccc2[nH]1)Nc1ccc2[nH]c(=O)[nH]c2c1,8.79
9,CC(=O)Nc1ccc(NC(=O)CSc2ncnc3sc(C)c(C)c23)cc1,-0.3
10,CNc1nc(-c2ccc3c(c2)CCN3C(=O)c2ccccc2F)c(C)s1,9.7
11,O=C1/C(=C/c2ccccn2)SC(=S)N1NS(=O)(=O)c1ccccc1,5.72
12,CCC(=O)NCCCCCCNC(=O)CC,0.18
13,CCC(=O)NCCCCCCCCCNC(=O)CC,-4.93
14,C=CCn1c(SCC(=O)Nc2ccccc2F)nnc1C(C)NC(=O)c1ccccc1F (stereo not drawn),-12.4
15,Cc1ccc(-c2c(C)n([O-])c3c([n+]2=O)CCCCC3)cc1,-3.38
16,CCCCSc1nnc([C@H](CC(C)C)NC(=O)OC(C)(C)C)o1,-2.58
17,CC(C)C[C@H](NC(=O)OC(C)(C)C)c1nnc(SCc2ccccc2)o1,-3.57
18,COc1ccc(C)cc1S(=O)(=O)NCc1cccs1,1.39
19,O=C(NCCc1ccc(Cl)cc1)c1ccc(OCC2CCCO2)cc1 (stereo not drawn),5.17
20,O=C(NC1CCCCC1)N1CCN(Cc2nc3ccccc3c(=O)[nH]2)CC1,-4.69
21,COc1ccc(NC(=S)NC(=O)C2CCC2)cc1,-0.22
22,CC(=O)Nc1ccc(NC(=S)NC(=O)C2CCCC2)cc1,-8.34
23,Cn1nc(C(F)(F)F)c(C(=O)Nc2ccc(F)cc2F)c1Sc1ccc(Cl)cc1,-9.99
24,COc1ccc(-c2ccc3oc(-c4ccsc4)cc(=O)c3c2)cc1F,-0.47

row,Structure (SMILES),inhibition [%]
1,COc1cc(-c2ccc3oc(-c4ccsc4)cc3c2)cc(OC)c1OC,0.64
2,O=C1c2ccccc2C(=O)N1CCc1csc(-c2cccc(F)c2)n1,3.85
3,COC(=O)CC1C(=O)NCCN1C(=O)c1ccccc1 (stereo not drawn),-6.14
4,Brc1cccc2sc(N3CCCC3)nc12,6.95
5,Brc1ccc2nc(N3CCN(c4ccccc4)CC3)sc2c1,-4.96
6,COc1ccc(C(=O)Nc2ccccc2C(=O)NCCN2CCOCC2)cc1OC,4.9
7,O=C(COC(=O)c1ccc2c(c1)OCCO2)Nc1cccc(S(=O)(=O)N2CCOCC2)c1,9.61
8,COCCNC(=S)N/N=C(\C)c1ccccc1OC,-6.36
9,COc1ccccc1C(=O)NNC(=O)CCC(=O)NCc1ccccc1,-3.02
10,C/C(=N\NC(=S)NCc1ccccc1)c1ccc(Br)cc1,6.33
11,COc1ccccc1C(=O)NCc1ccccc1,10.8
12,CSc1ccccc1NC(=O)Nc1cccc(F)c1,1.3
13,CC(C)(C)N(Cc1ccccc1)C(=O)COC(=O)CNC(=O)c1ccco1,5.79
14,CC(C)C(NC(=O)c1cccs1)C(=O)NC1=NCCS1 (stereo not drawn),-3.72
15,COc1cc(OC)cc(C(=O)N[C@H](C(=O)Nc2nc3ccc(S(C)(=O)=O)cc3s2)C(C)C)c1,10.5
16,CCOC(=O)c1csc(NC(=O)c2cc(=O)c3ccccc3o2)n1,-0.69
17,CCOC(=O)c1sc(NC(=O)c2cc3ccccc3o2)nc1C,3.64
18,COc1cccc(/C=N/Nc2nc(N3CCCC3)nc(N3CCCC3)n2)c1O,3.67
19,COc1cc(/C=N/Nc2nc(Nc3ccccc3)nc(-n3nc(C)cc3C)n2)cc(OC)c1OC,10.6
20,COc1ccc(NC(=S)N2CCC(N(C)CCN3CCOCC3)CC2)cc1,2.62
21,COc1ccccc1C(=O)NCCC(=O)N1CCN(c2ccccc2O)CC1,1.15
22,COc1ccc(-c2csc3nc(-c4ccccc4F)oc(=O)c23)cc1,-1.39
23,CCOc1ccccc1N1CCN(c2ncnc3scc(-c4ccc(OC)cc4)c23)CC1,-0.51
24,COc1ccc(-c2csc3ncnc(N4CCN(c5ccccc5Cl)CC4)c23)cc1,50.3

row,Structure (SMILES),inhibition [%]
1,COc1ccc(-c2nc3scc(-c4ccc(OC)c(OC)c4)c3c(=O)o2)cc1,11.9
2,CCN(CC)c1ccc(C2C(C(C)=O)C(=O)CC(C)(O)C2C(C)=O)cc1 (stereo not drawn),-4.35
3,C1CN(c2nc3nonc3nc2N2C[C@H]3CC[C@H]2C3)CCS1,-11
4,CCNC(=S)N(CCc1c(C)[nH]c2ccccc12)Cc1cccnc1,-3.56
5,CN1CCN(C(=O)CCN2C(=O)/C(=C\c3ccccc3F)SC2=S)CC1,-5.52
6,COc1ccc(-c2c(C#Cc3ccsc3)c3cc(Br)ccc3n2C)cc1,8.44
7,COc1ccc(C#Cc2c(-c3ccccc3)n(C)c3ccccc23)cc1,6.76
8,COc1cc(CNCCO)cc(Cl)c1OCc1ccccc1Cl,1.99
9,COc1cc(CNCc2ccccc2)cc(Cl)c1OC,-0.38
10,CCN(C(=O)c1cnc2scc(C)n2c1=O)c1ccccc1C,-2.4
11,COc1ccc(NC(=O)CC(Cc2ccc(Cl)cc2)C(=O)O)cc1 (stereo not drawn),1.62
12,Cc1cccc(C)c1NC(=O)CN(C)C(=O)c1ccccc1Cc1ccccc1,2.81
13,Cc1cc(C)n2nc(SCC(=O)NC(=O)c3ccccc3Cl)nc2n1,1.71
14,Cc1nn(-c2ccccc2)c2[nH]c(=O)c(CNCc3ccc4c(c3)OCO4)cc12,-4.36
15,CC(C)(C)c1nn(-c2ccccc2)c2[nH]c(=O)c(CNc3ccc4c(c3)OCCO4)cc12,52.8
16,Cc1ccccc1NC(=O)C1CCN(S(=O)(=O)c2cccc3nonc23)CC1,4.17
17,CCC[C@@H]1C[C@@H](C(=O)N[C@H]([C@@H](C)O)[C@H]2O[C@H](SC)[C@H](O)[C@@H](O)C2O)N(C)C1 (stereo partly drawn),59.1
18,Cc1ccc(NC(=O)[C@@H](CC(C)C)NC(=O)[C@@H]2Cc3ccccc3CN2)cc1,2.07
19,CCOC(=O)C(C)Sc1ccc2nnc(CCNS(=O)(=O)c3ccc(C)cc3)n2n1 (stereo not drawn),1.94
20,Cc1cc(C(F)(F)F)cc(NNC(=O)NC(=O)c2ccccc2Cl)n1,10.6
21,COC(CNS(=O)(=O)c1ccc(S(=O)(=O)NC2CC2)cc1)OC,1.93
